This note sets out measurements from article PMC4336329 (PLoS ONE, 2015).

Hit rate of the full screen: of about 310,000 compounds, about 14,000 (4.5%) showed an effect of 50% or more. Effects have a minus sign here. What follows is part of a selection rich in strong results, with near analogues and random picks from the rest.
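Note: peak tail current of the secondary pulse compared with the same well before compound.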

human ether-à-go-go-related gene (hERG) potassium channel, sequence (Q12809 whole entry, looked up): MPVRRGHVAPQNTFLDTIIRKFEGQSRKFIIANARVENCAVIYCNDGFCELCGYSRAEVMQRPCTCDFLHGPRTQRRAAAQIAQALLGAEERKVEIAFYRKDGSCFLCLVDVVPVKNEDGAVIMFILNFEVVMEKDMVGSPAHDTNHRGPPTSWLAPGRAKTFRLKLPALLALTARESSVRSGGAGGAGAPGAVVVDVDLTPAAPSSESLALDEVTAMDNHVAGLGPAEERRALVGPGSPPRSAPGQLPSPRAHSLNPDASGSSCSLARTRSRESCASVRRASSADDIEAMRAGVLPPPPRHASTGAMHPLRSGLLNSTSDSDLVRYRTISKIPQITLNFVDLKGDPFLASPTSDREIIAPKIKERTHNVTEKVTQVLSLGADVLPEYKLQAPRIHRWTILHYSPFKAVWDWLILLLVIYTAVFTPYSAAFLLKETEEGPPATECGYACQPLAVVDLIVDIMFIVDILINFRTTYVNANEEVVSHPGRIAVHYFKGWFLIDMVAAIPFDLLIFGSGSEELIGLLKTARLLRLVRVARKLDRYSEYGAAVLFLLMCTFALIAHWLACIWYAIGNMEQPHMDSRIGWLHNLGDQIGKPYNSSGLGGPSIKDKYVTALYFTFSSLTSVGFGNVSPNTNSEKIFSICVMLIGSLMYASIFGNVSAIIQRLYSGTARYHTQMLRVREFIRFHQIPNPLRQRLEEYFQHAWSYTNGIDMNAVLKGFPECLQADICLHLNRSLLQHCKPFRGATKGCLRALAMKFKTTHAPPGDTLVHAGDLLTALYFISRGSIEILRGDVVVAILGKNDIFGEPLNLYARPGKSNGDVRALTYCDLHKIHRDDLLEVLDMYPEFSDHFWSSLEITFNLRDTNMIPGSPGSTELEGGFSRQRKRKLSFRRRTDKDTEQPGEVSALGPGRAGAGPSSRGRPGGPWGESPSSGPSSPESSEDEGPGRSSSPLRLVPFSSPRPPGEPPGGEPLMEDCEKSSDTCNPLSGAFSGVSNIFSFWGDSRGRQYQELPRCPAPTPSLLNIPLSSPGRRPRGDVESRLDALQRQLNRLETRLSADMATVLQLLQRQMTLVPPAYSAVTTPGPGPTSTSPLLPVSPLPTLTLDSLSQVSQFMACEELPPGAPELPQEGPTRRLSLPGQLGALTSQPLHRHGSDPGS

The experiment concerns the target human ether-à-go-go-related gene (hERG) potassium channel (human, UniProt Q12809). Nature of the experiment: primary screen, population patch clamp on CHO cells stably expressing hERG; higher = less effect of the substance.
Regarding `CC(Oc1ccc(Br)cc1)C(=O)Nc1nc(-c2ccccn2)cs1` (stereo not drawn), the “hERG current change (%, negative = inhibition) at 10uM” value came out at -5.7%. With `CCCOP(=O)(OCCC)c1nc(-c2ccccc2)oc1NCc1ccccc1` the figure was 6.49%; with `COc1ccc(NC(=O)CCC(=O)N(Cc2ccc(OC)c(OC)c2)c2nccs2)cc1`, 13.5%. The result for `CC(C)C(=O)Nc1sc2c(c1C(N)=O)CCN(Cc1ccccc1)C2.Cl` reads -108%. The result for `COc1ccc(CC(=O)N(C)CC(=O)Nc2ccccc2SC)cc1` reads 8.56%; that for `O=C(Nc1ccccc1OC(F)F)c1cc2c(s1)CCC2`, -16.4%. For `NCCCC[C@H]1CN=C(N)N1CCCCC1CCCCC1`, the “hERG current change (%, negative = inhibition) at 10uM” value was -3.84%. The result for `CC(=O)Nc1cccc(NC(=O)CSc2nc(=O)n(CCN3CCOCC3)c3c2CCC3)c1` reads -2.96%. With `COc1cccc2sc(N(CCN(C)C)C(=O)c3ccc(S(=O)(=O)N4CCCC4)cc3)nc12.Cl` the figure was -31.2%; with `Cc1ccc(C(=O)CC2(O)C(=O)N(CN3CCOCC3)c3ccccc32)cc1` (stereo not drawn), -2.38%. Consider `CCCn1c(CN2CCCCC2C)nc2c1c(=O)n(C)c(=O)n2C` (stereo not drawn), for which the “hERG current change (%, negative = inhibition) at 10uM” value amounted to 3.04%.

For `Cc1nn(-c2ccccc2)c(C)c1/C=N\NS(=O)(=O)c1ccc(Cl)cc1`, the “hERG current change (%, negative = inhibition) at 10uM” value is -17.7%. With `Cc1cc2cc(OCc3ccccc3)ccc2n1C`, the “hERG current change (%, negative = inhibition) at 10uM” value is on record as 18%. The result for `Cc1ccc(-n2nnnc2Sc2nc([N+](=O)[O-])nn2C)c(C)c1` reads -27.6%; that for `CC(C)(C)C1CCc2c(sc(NC(=O)c3cccs3)c2C(=O)N2CCCCC2)C1` (stereo not drawn), 7.32%. As to `COc1ccc2nc(SCc3cccc(C)c3)nc(C)c2c1`, the “hERG current change (%, negative = inhibition) at 10uM” value is -10.9%. With `Cc1ccc(OCc2nc3ccccc3[nH]2)cc1` the figure was -9.02%; with `O=C(Cc1ccccc1)NC(NC(=O)Cc1ccccc1)c1cccc([N+](=O)[O-])c1`, 4.27%; with `COc1cccc(NC(=O)COC(=O)c2ccccc2C(=O)N2CCN(c3ccccc3)CC2)c1`, -11.8%. With `COc1cc(/C=C/c2ccc(O)cc2)cc(OC)c1` the figure was -2.2%.

`Br.CCOc1ccccc1OCC(=O)NN1Cc2ccccc2C1=N`: the “hERG current change (%, negative = inhibition) at 10uM” value is given as -73.5%.

As to `FC(F)(F)c1ccc(-c2noc(CN3CCCN(C4CCCCC4)CC3)n2)cc1`, the “hERG current change (%, negative = inhibition) at 10uM” value was -75.7%. The result for `CCCCC(=O)N1CCN(c2ccc(OC)cc2[N+](=O)[O-])CC1` reads -64.5%; that for `Cc1ccc(NC(=O)C2CCCN2C(=O)c2cccs2)c(C)c1` (stereo not drawn), 12.7%; that for `Br.C=CCN1C(c2ccccc2)=CS/C1=C(\C#N)c1nnc2n1CCCCC2`, -59.2%. The result for `CN1CCN(C2CCCCC2NS(=O)(=O)c2ccccc2)CC1` (stereo not drawn) reads 9.24%; that for `Cc1nc2sc3c(c2c(=O)[nH]1)CCC3`, 12.1%. As for `COc1ccc(C(=O)[C@H]2[C@H]3C(=O)N(c4ccccc4)C(=O)[C@H]3C3C=CC=NN32)cc1` (stereo partly drawn), the “hERG current change (%, negative = inhibition) at 10uM” value came to 4.94%. With `CN(C)CCCN(C(=O)c1ccc2c(c1)CCCC2)c1nc2cc3c(cc2s1)OCO3.Cl` the figure was -71%; with `Cn1cnnc1Sc1ccc(C(=O)OCC(=O)NCC(F)(F)F)cc1[N+](=O)[O-]`, 0.021%; with `CN(Cc1cccc(-n2cccn2)c1)Cc1cn(C)nc1-c1ccccc1F`, 15.9%. The result for `COc1cc(OC)cc(C(=O)N2CCN(C(=O)c3cccc(F)c3)CC2)c1` reads -3.19%. With `CCOC(=O)CCCNc1ccc([N+](=O)[O-])cc1[N+](=O)[O-]` the figure was -13.3%; with `Cl.c1ccc(CN2CCN(CCN3CCn4c3nc3ccccc34)CC2)cc1`, -75.8%; with `O=C(CC(c1ccccc1)c1cc(Cl)ccc1O)N1CCCC1` (stereo not drawn), -17.5%. Regarding `COc1ccc(C2C3=C(CC(C)(C)CC3=O)Oc3ncn(CC(C)C)c(=N)c32)cc1` (stereo not drawn), the “hERG current change (%, negative = inhibition) at 10uM” value is listed as -69.1%. With `Cc1cc(C)nc(OC(C(=O)O)C(OCc2ccccc2)(c2ccccc2)c2ccccc2)n1` (stereo not drawn) the figure was 21.7%.

As to `O=C(Nc1cccc(-c2cn3ccccc3n2)c1)c1cccc(Cl)c1`, the “hERG current change (%, negative = inhibition) at 10uM” value came to 4.75%. With `C=CCSC(CC)(CC)C(N)=O` the figure was 3.1%; with `Cn1c(-c2ccc(F)cc2)cnc1NCc1cccc([N+](=O)[O-])c1`, -70.9%.

For the compound `CCOC(=O)CSc1ccc2nnc(-c3cccs3)n2n1`, the “hERG current change (%, negative = inhibition) at 10uM” value is -51.2%. The result for `CN(C)c1cccc(C(=O)NCCCSc2ccccc2)c1` reads 4.72%; that for `CN1CCC(=C(c2ccc(Cl)cc2)c2ccccn2)CC1.O=C([O-])/C=C\C(=O)[O-]`, -40.5%. As for `CCN1C(=O)CC(N2CCC(Cc3ccccc3)CC2)C1=O` (stereo not drawn), the “hERG current change (%, negative = inhibition) at 10uM” value was -2.52%. With `CCOc1ncccc1C(=O)N(CC)CC(=O)NCc1ccc(Cl)cc1` the figure was 1.69%; with `O=C(Nc1cccc(S(=O)(=O)NC2=NCCC2)c1)c1ccc(=O)[nH]c1`, 10.7%; with `CCn1c(SCC(=O)Nc2cccc(S(=O)(=O)N(C)c3ccccc3)c2)nnc1C1CC1`, -44.1%.

On to `CCOC(=O)CCC(=O)c1c(C)oc2ccc(OC)cc12`, for which the “hERG current change (%, negative = inhibition) at 10uM” value is recorded as -57.2%. Take `COc1cccc(C2=CC(c3ccccc3)n3ncnc3N2)c1` (stereo not drawn): the “hERG current change (%, negative = inhibition) at 10uM” value was -2.39%. The result for `CN1C(=O)CSC1=NCC12CC3CC(CC(C3)C1)C2` reads -19.6%. `COc1ccc(CC(=O)N2CCN(c3ccccn3)CC2)cc1`: the “hERG current change (%, negative = inhibition) at 10uM” value is listed as 7.79%.

Consider `O=C(CSc1nc2ccccc2s1)NCCOc1ccc(Cl)cc1`, for which the “hERG current change (%, negative = inhibition) at 10uM” value is -3.32%. The result for `Cc1ccccc1CN(c1ccc(C(=O)Nc2cccnc2)cc1)S(C)(=O)=O` reads -9.59%; that for `CCN1CCCC1Cn1cnc2c([nH]c3ccc(Cl)cc32)c1=O` (stereo not drawn), -76.5%; that for `Cc1cc(C(=O)N2CCN(c3ncccn3)CC2)sc1-c1ccccc1`, -3.34%.

Take `NC(=O)c1ccc(NC(=O)CN2CCN(c3ccc(Cl)cc3)CC2)cc1`: the “hERG current change (%, negative = inhibition) at 10uM” value is listed as -51.3%.

With `COc1ccc(N2CCN(CC(O)COc3cc(C)ccc3C)CC2)cc1.Cl` (stereo not drawn), the “hERG current change (%, negative = inhibition) at 10uM” value is listed as -33.8%.

Take `COC(C)(C)[C@H](O)COc1c2ccoc2cc2oc(=O)ccc12`: the “hERG current change (%, negative = inhibition) at 10uM” value is 11.2%. The result for `O=C(CCl)Nc1cccc(Oc2ccccc2)c1` reads -22.4%; that for `Nc1c(C(=O)Nc2ccc(F)cc2)sc2nc(-c3ccco3)ccc12`, -9.67%. For `CCN(C(=O)COC(=O)c1[nH]c(C)c(C(C)=O)c1C)C1CCS(=O)(=O)C1` (stereo not drawn), the “hERG current change (%, negative = inhibition) at 10uM” value amounted to -8.32%. As for `Cc1cc(OCc2nn[nH]n2)c2c3c(c(=O)oc2c1)CCC3`, the “hERG current change (%, negative = inhibition) at 10uM” value is listed as 3.12%. In the case of `CCN(CC)C1CCN(C(=O)c2ccc(OC3CCN(CCc4ccccc4)CC3)cc2)C1` (stereo not drawn), the “hERG current change (%, negative = inhibition) at 10uM” value is on record as 2.06%. The result for `NC(=O)c1sc2nc3c(cc2c1N)CCC3` reads 8.92%; that for `Cc1cc(C)c2nc(N3CCC(C(=O)N4CCN(c5ncccn5)CC4)CC3)sc2c1`, -0.141%. The result for `CCOc1ccccc1CNCCNC(=O)c1nonc1N.Cl` reads -13.5%; that for `O=[N+]([O-])c1ccc(OCC(O)CN(C2CCCCC2)C2CCCCC2)cc1` (stereo not drawn), -75.8%; that for `C=CCN(CC(O)c1cccc([N+](=O)[O-])c1)C(C)CCc1ccccc1.Cl` (stereo not drawn), -36.4%. With `Cc1ccc(N2CCN(c3cc(C)nc4nc(C)nn34)CC2)c(C)c1` the figure was -72.6%.

For `O=C(CSc1nnnn1-c1cccc(F)c1)Nc1nc2ccccc2s1`, the “hERG current change (%, negative = inhibition) at 10uM” value came out at 8.36%. The result for `Cc1ccccc1C1=NC(C(F)(F)F)(C(F)(F)F)c2c(n(-c3ccc(F)cc3)c(=O)[nH]c2=O)N1` reads 12.5%. With `CCC1C(=O)NCCN1C(=O)c1ccc2nc(Cc3cccc(Cl)c3)oc2c1` (stereo not drawn) the figure was -18.6%; with `CCn1c(=S)sc2c(=O)n(-c3ccccc3)c(SC)nc21`, -11.2%. The result for `O=C(N/N=C/c1cccc([N+](=O)[O-])c1)c1ccc2c(c1)OCCO2` reads 7.63%; that for `CCn1c(SCC(=O)Nc2cc(C)on2)nnc1-c1ccccc1`, -3.05%.

Take `Cc1nn2c(=O)cc(CSc3ccccc3NC(=O)c3ccccc3F)nc2s1`: the “hERG current change (%, negative = inhibition) at 10uM” value amounted to -3.29%. The result for `CCC(C)(C)NC(=O)C(c1ccc(F)cc1)N(Cc1ccc(OC)cc1)C(=O)c1cnccn1` (stereo not drawn) reads -11.8%; that for `COc1ccc(C(=O)/C=C/c2cccs2)c(OC(=O)c2cccc([N+](=O)[O-])c2)c1`, 5.34%; that for `Cc1ccc(S(=O)(=O)N2CCN(CCNC(=O)C(=O)Nc3ccc(F)cc3)CC2)cc1`, 2.09%. For `CC1=CC(C)(C)N=C(Nc2nc(C)c3cc(C)cc(C)c3n2)N1`, the “hERG current change (%, negative = inhibition) at 10uM” value is given as -63.5%. The result for `O=C(c1ccc(CS(=O)Cc2ccc(Cl)cc2)o1)N1CCN(c2cccc(Cl)c2)CC1` (stereo not drawn) reads -52.7%. The result for `CC(C)(C)C1CCc2c(C(=O)NNC(=O)/C=C/C(=O)O)csc2C1` (stereo not drawn) reads 10.3%; that for `COCCn1c(SCC(=O)c2ccccc2)nc2ccccc2c1=O`, -12.4%; that for `CCN(CC)S(=O)(=O)c1ccc2c(c1)c(=O)c(C(=O)NCCCN(C)c1ccccc1)cn2C`, -12.2%.

Turning to `CC(C)(C)OC(=O)N1CCC(c2c(C(=O)N3CCN(C4CCCCC4)CC3)cnn2-c2ccccc2)CC1`, the “hERG current change (%, negative = inhibition) at 10uM” value is reported as -54.7%. `Cc1oc(-c2ccccc2F)nc1CN1CCC(C(=O)NCc2cccnc2)CC1`: the “hERG current change (%, negative = inhibition) at 10uM” value stood at -26.7%. With `CC(C)NC(=S)NNC(=O)C12CC3CC(CC(C3)C1)C2` the figure was -8.78%.
